PubChem BioAssay (Tox21)
Results filed as inconclusive are left out. A number with no mark means an inactive call. Active and inactive are the calls of the source. The call rests on the fitted dose curve; in most records, active means well fitted activation curve with a large enough effect; inconclusive means small, poorly fitted or top-dose-only effect; inactive means flat fitted curve, though single readings scatter.

Test: qHTS assay to identify small molecule phospholipidosis (PLD) inducers (AID 1259344)
Conditions: HepG2 phospholipidosis, LipidTOX Red imaging, 24 h; series mostly up to 38.3 µM; PLD induction: at the top concentration
Summary of the method: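 Read-out is LipidTOX Red fluorescence (ex 595/em 615) imaged in HepG2 cells after 24 h compound exposure at 37 C, with Hoechst nuclear counterstain (ex 352/em 461) allowing per-cell normalisation.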
On the % scale 0 is the no-effect control and ±100 the full control effect.

With CCCCC[C@H](O)/C=C/[C@@H]1[C@@H](C/C=C\CCCC(=O)O)[C@@H](O)C[C@H]1O as the molecule, how does the Potency read?
The Potency was “inactive”.

With c1ccc2c(c1)OCC(CN1CCCCC1)O2 (centres undefined) as the molecule, how does the “PLD induction” value read?
The value was -0.257%.

With N[C@H](C(=O)O)[C@@H]1CC(Cl)=NO1 as the molecule, how does the “PLD induction” value read?
The value was -1.19%.

Which “PLD induction” value does the source give for COC1[C@@H](O[C@@H]2O[C@H](C)[C@@H](O[C@H]3C[C@@](C)(O)[C@H](OC(=O)CC(C)C)[C@H](C)O3)[C@H](N(C)C)[C@H]2O)[C@@H](CC=O)C[C@@H](C)[C@@H](O)/C=C/C=C/C[C@@H](C)OC(=O)C[C@H]1OC(C)=O (some centres undefined) here?
The value was 0.0827% [at 15.5 µM].

For CCC[C@@H]1C[C@@H](C(=O)N[C@@H]([C@H]2O[C@H](SC)[C@H](OP(=O)(O)O)[C@@H](O)[C@H]2O)[C@H](C)Cl)N(C)C1, which Potency is on record?
Its Potency is “inactive”.

For C=N[C@@H](C(=O)N[C@@H]1C(=O)N2[C@@H]1SC(C)(C)[C@@H]2C(=O)O)c1ccccc1, which “PLD induction” value is on record?
The value was 0.226%.

For C[S+](CC[C@H](N)C(=O)O)C[C@H]1O[C@@H](n2cnc3c(N)ncnc32)[C@H](O)[C@@H]1O (some centres undefined), which Potency is on record?
Its Potency is “inactive”.

For Cc1ncc(C[n+]2csc(CCO)c2C)c(N)n1, which “PLD induction” value is on record?
Its value is -0.398% [at 15.5 µM].

Which “PLD induction” value does the source give for C[C@@H]1C(=O)NC2=Nc3cccc(Cl)c3CN21 here?
Its value is 0.0716%.

For Cc1c(O)c(=O)ccn1C, which “PLD induction” value is on record?
The value was 0.0699%.

For COc1cc(NS(C)(=O)=O)ccc1Nc1c2ccccc2nc2ccccc12, which “PLD induction” value is on record?
The value was 11.3%.

For CC1CCCCN1CCCOC(=O)c1ccccc1 (centres undefined), which “PLD induction” value is on record?
Its value is -0.661%.

Which “PLD induction” value does the source give for Cc1cc(CC(C)CC(C)(C)C)n(O)c(=O)c1 (centres undefined) (tested in a mixture with another compound) here?
Its value is -0.0683%.

For COC1=C(OC)C(=O)C(C/C=C(\C)CC/C=C(\C)CC/C=C(\C)CC/C=C(\C)CC/C=C(\C)CC/C=C(\C)CC/C=C(\C)CC/C=C(\C)CC/C=C(\C)CCC=C(C)C)=C(C)C1=O, which Potency is on record?
The Potency was “inactive”.
